In PubChem BioAssay (NCI):
This is part of a sample that, as a whole, favours compounds with a hit. Of some 79,000 tested, about 15% had one in any assay. Unmarked numbers belong to inactive results. The source made the active and inactive calls. Cut-off read from the data, not from the text of the source: active = growth inhibition above about 70%; inactive = the rest.

Assays:
[1] = NCI Yeast Anticancer Drug Screen. Data for the rad50 strain (AID 155);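 note: 0% = growth of vehicle-only cultures of the same strain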; conditions: S. cerevisiae rad50 strain growth inhibition; at 50.0 µM; hits give high values
Summary of the method: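 Readout: growth inhibition relative to vehicle-treated cultures. Compound exposure was carried out in a genetically defined yeast strain deficient in DNA damage repair.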

[2] = NCI Yeast Anticancer Drug Screen. Data for the mec2-1 strain (AID 157); conditions: S. cerevisiae mec2-1 strain, at 50.0 µM, hits give high values
Summary of the method: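 Using mec2-1 yeast: add compound, measure growth, express inhibition versus vehicle-treated cultures.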

[3] = NCI Yeast Anticancer Drug Screen. Data for the sgs1 mgt1 strain (AID 161);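 note: 0% = growth of cultures given vehicle only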; conditions: S. cerevisiae sgs1 mgt1 strain, at 50.0 µM, hits give high values
Summary of the method: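 Compounds are added to genetically altered yeast, and growth is compared with cultures given vehicle alone to give percent inhibition.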

[4] = NCI Yeast Anticancer Drug Screen. Data for the cln2 rad14 strain (AID 165);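 note: 0% = growth equal to vehicle treated cultures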; conditions: S. cerevisiae cln2 rad14 strain, at 50.0 µM, hits give high values
Summary of the method: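 Yeast strain cln2 rad14, bearing defects in cell cycle control and DNA repair, serves as the test system; values reflect growth inhibition compared with vehicle.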

[5] = NCI Yeast Anticancer Drug Screen. Data for the bub3 strain (AID 167); conditions: S. cerevisiae bub3 mutant strain, at 50.0 µM, hits give high values
Summary of the method: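 Readout: yeast growth inhibition, expressed relative to vehicle-only wells. The test organism is a mutant strain from a panel with lesions in DNA repair or checkpoint genes.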

[6] = NCI Yeast Anticancer Drug Screen. Data for the mlh1 rad18 strain (AID 175); conditions: S. cerevisiae mlh1 rad18 strain growth inhibition; at 50.0 µM; hits give high values
Summary of the method: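 Steps: expose repair-defective yeast to compound; measure growth; express inhibition against vehicle-treated controls.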

Row | SMILES | growth inhibition [1] | growth inhibition [2] | growth inhibition [3] | growth inhibition [4] | growth inhibition [5] | growth inhibition [6] [%]
1 | Cc1ccc(-c2c(C#N)c(-c3ccccc3)n(NS(=O)(=O)c3ccccc3)c(=O)c2C#N)cc1 | 42.1% | 49.8% | 47.1% | 51.2% | 49.6% | –
2 | C[C@@H]1CC[C@]2(C(=O)O)CC[C@]3(C)C(=CC[C@@H]4[C@@]5(C)CC[C@H](O)C(C)(C)[C@@H]5CC[C@]43C)[C@@H]2[C@]1(C)O | 27.1% | 38.5% | 2.75% | 13.5% | 26.4% | –
3 | NNC(=O)CCCCCCO | 5.3% | 16.3% | 10.1% | 27.6% | 18.3% | –
4 | CCOC(=O)/C=C/C(=O)O.[Cu+2] | 5.2% | -14.3% | -4% | -13.7% | -17.2% | –
5 | COC(=O)c1nc(=S)[nH]c(C(=O)OC)c1C(=O)c1ccc(C)cc1 | -3.7% | -7.15% | 5.75% | -14% | 10.6% | –
6 | CC(O)CN1CNC(=S)NC1 (configuration not stated) | -3.8% | -39.3% | -3.55% | 8.75% | -16.2% | –
7 | O/N=C1\CCc2nonc2\C1=N/Nc1ccccc1 | -2.05% | 2.8% | -2.35% | 1.45% | 7% | –
8 | CC(=O)Nc1cc2cc(NS(=O)(=O)c3cc(C(F)(F)F)cc(C(F)(F)F)c3)ccc2oc1=O | 0% | -10.2% | -4.9% | 17.4% | -9.95% | –
9 | CCOC(=O)CCC(NC1=C(Cl)C(=O)c2ccccc2C1=O)C(=O)O (configuration not stated) | 12.2% | 2.15% | 20.4% | -63.1% | 0.15% | –
10 | CC12CC3CC(C)(C1)CC(SCCN=C(N)CCl)(C3)C2 | 98.5% (active) | 99% (active) | 99.3% (active) | 96.3% (active) | 99% (active) | –
11 | Cc1cccc(C)c1NC(=O)C(Cl)Cl | -2.9% | -0.6% | -3.9% | 5.05% | -12% | –
12 | O=C(Nc1nc2c(ncn2C2OC(CO)C(O)C2O)c(=O)[nH]1)c1ccccc1 (configuration not stated) | 2.45% | -26.9% | -20.2% | 11.6% | 12.7% | –
13 | CCOC(COc1ccc2ccccc2c1)OCC | -18.6% | 0.5% | 0.55% | -55.7% | 6.9% | –
14 | O=c1[nH]cc(C2OCC(O)C(O)C2O)c(=O)[nH]1 (configuration not stated) | 1.45% | -14.4% | 0.5% | 1.95% | -19.1% | -32.5
15 | Cc1cc(C(C)C)c(C)cc1C(C)C | -18.9% | -4.25% | -14.4% | -7% | -6.2% | –
16 | CC(C)CCCC(C)C1CCC2C3CC=C4CC(P(=O)(c5ccccc5)c5ccccc5)CCC4(C)C3CCC12C (configuration not stated) | 10.3% | -9.9% | -6.05% | -10.5% | 5.75% | –
17 | CC(=O)NNc1nc(C)c(C(/C=C/c2ccc(NC(C)=O)cc2)=N/NS(=O)(=O)c2ccc(C)cc2)s1 | -6.75% | -23.8% | 3.15% | -6.2% | 6.35% | –
18 | C=CC(O)C1OC2OC(C)(C)OC2C2OC(C)(C)OC12 (configuration not stated) | -2.75% | 13.2% | 2.7% | -32.8% | 21.4% | –
19 | CC[O-].CC[O-].O=C1C=C([O-])C(=O)c2ccccc21.O=C1C=C([O-])C(=O)c2ccccc21.[Ti+4] | 17.3% | 14.3% | 15.4% | 26.2% | 30.4% | –
20 | Cc1cc(Br)c(I)c([N+](=O)[O-])c1 | 34.5% | 27.6% | 17.8% | 13.3% | 7.45% | –
21 | Cc1c(-c2ccccc2)noc1-n1nnc2ccccc2c1=O | -7.45% | 29.6% | 11.4% | -42.8% | 48.4% | –
22 | Nc1ccc(Nc2ccc([N+](=O)[O-])cc2S(=O)(=O)O)cc1 | 9.1% | 4% | -17% | -16.4% | -7.65% | –
23 | CNc1nc(C(F)(F)F)nc2[nH]ncc12 | 5.15% | 17.9% | -7.65% | -16.9% | -20.6% | –

Row | SMILES | growth inhibition [1] | growth inhibition [2] | growth inhibition [3] | growth inhibition [4] | growth inhibition [5] | growth inhibition [6] [%]
24 | O=C(/C=C(/CC(=O)c1ccccc1)C(=O)c1ccccc1)c1ccccc1 | -13.1% | -22.9% | -11.2% | -22.1% | -10.5% | –
25 | O=C(/C=C/c1ccc(O)cc1)c1ccc2c(c1)OCO2 | 8.05% | 23.3% | 25.8% | -1.55% | 43% | –
26 | Oc1ccc(C(O)CNCCCCCCNCC(O)c2ccc(O)c(O)c2)cc1O (configuration not stated) | -17.2% | 6.65% | -2% | 6.5% | -1.45% | –
27 | COc1cc2c(cc1C1=NC(C)(C)CO1)OCO2 | -7.35% | -18.7% | -28.9% | -0.6% | -24.1% | –
28 | Cc1ccc(S(=O)(=O)/N=[N+](\[O-])c2ccc(N(C)C)cc2)cc1 | -32.4% | -3.35% | -7.55% | -35.7% | -7.8% | –
29 | O=C(O)c1ccc([N+](=O)[O-])cc1Cl | -11.9% | -10% | -1.55% | 8.15% | -3.25% | –
30 | OCCNc1ncnc2ccccc12 | -16.6% | -1.7% | 4.35% | -4.7% | 6.15% | –
31 | COC1OC2COC(c3ccccc3)OC2C(N=[N+]=[N-])C1O (configuration not stated) | -0.1% | 4% | -4.9% | -31.2% | -7.45% | –
32 | NC(=O)c1nnsc1NC=O | 15.2% | 7.95% | -40.7% | -0.2% | -26.1% | –
33 | CC(C)Cc1ccc(C(C)CC2=CCC(CN(C)C)C2=O)cc1 (configuration not stated) | 79.2% (active) | 91.5% (active) | 90.2% (active) | 84.4% (active) | 88.7% (active) | –
34 | Cc1ccccc1Nc1nc2ccccc2nc1NS(=O)(=O)c1ccccc1 | 5.1% | 0% | 5.85% | -0.8% | 18.1% | –
35 | COc1cc(C(=O)O)cc(OC(C)=O)c1OC | 16.6% | 3.9% | 8.3% | 8.65% | 3.4% | –
36 | COc1ccc(/C=N/NC(=O)O)cc1 | 4.55% | -5.35% | -24% | -12.3% | -32.5% | –
37 | Cc1ccc(N=CN(C)C)c(Cl)c1 | -4.5% | 0.8% | 4.6% | -16.8% | -7.4% | –
38 | O=c1[nH]c(=O)c2nc3cc(-c4ccc5nc6[nH]c(=O)[nH]c(=O)c6nc5c4)ccc3nc2[nH]1 | 14.2% | 12.1% | 12.4% | 54% | 2.65% | –
39 | CCOC(=O)NC(=S)Nc1cn(C)cc1[N+](=O)[O-] | 3.2% | -5.9% | 8.8% | 1.9% | 3.65% | –
40 | C[C@@H]1C(=O)CC2(O)[C@@]13C[C@@H](OC(=O)[C@@H]3O)[C@@H](C)[C@@]21COC1=O (some centres not stated) | 13.8% | 14.2% | -20.6% | -6.65% | -28.1% | –
41 | COC(C)CC(=O)O (configuration not stated) | -25.8% | -28.2% | -37.2% | -24.5% | -13.2% | -4.9
42 | C/C(N=NC(=S)N1CCCCC1)=C1\C=CC=CN1O | 10.8% | -6.8% | 53.8% | 97.8% (active) | 43.2% | 22.1
43 | O=C(Nc1ccccc1Cl)c1ccc([N+](=O)[O-])cc1 | 11.4% | 15.4% | 18.6% | 10.3% | 11.2% | 24.6
44 | COc1ccccc1-c1ccc([N+](=O)[O-])cc1[N+](=O)[O-] | 18.9% | -5.7% | -1.9% | 8.65% | 22.2% | 14.8
45 | OCCNCc1ccc2c(c1)OCO2 | -4.1% | 3.85% | -9.5% | -4.85% | -5.25% | 1.4
46 | C/C(=N/NC(N)=S)c1ccc2ccccc2c1 | 17.4% | 17.1% | 43.8% | 17.2% | 28.9% | 29.4
